Source: PubChem BioAssay
Most compounds without a hit are left out; they make up all but 1.2% or so of the library.
ERG-DNA inh: blocks human ERG Ets domain binding to DNA; P11308; fluorescence polarization, His-ERG Ets domain / labelled DNA; Potency, µM (doses to about 76.9 µM), for the others: at the highest dose FP activity, negative = inhibition, actives largely listed as inhibitors; hit rate 0.028% among 370,000; AID 624246; active = well fitted inhibition curve with a large enough effect in the polarisation, with a control signal flat; inconclusive = small, poorly fitted or top-dose-only effect, or effect the other way, or a change in a side signal; inactive = no such curve, though single readings can be large or run the other way; the % refers to the polarisation;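 also: polarization taken with two DNA probes labelled with fluorescein and Texas red; % of control where 0% means no effect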
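His-tagged ERG Ets domain (1 uM in the protein solution; 300mM KCl, 50mM Tris-HCl, 1mM EDTA, 1mM DTT, pH 7.5) received compound, then a probe mix of 5 nM fluorescein-DNA and 100nM Texas-615-DNA. Fluorescence polarization was read for both dyes.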
BRCA1 expr act: activators of BRCA1 expression | hit rate 1.1% among 380,000 | Potency, µM (doses to about 46.1 µM), for the others: at the highest dose activation, actives largely listed as activators | MCF7-BRCA1-FFLuc reporter, luminescence, 48 h; response scale: scaled: vehicle 0%, 10 µM genistein 100% | AID 624202; also: nearly all actives have a fitted effect of over 80% in size
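First, MCF7-BRCA1-FFLuc cells (2000/well) attach for 2 h; next, compounds are pin-added and incubated 48 h at 37 °C; finally, luciferase reagent is added and luminescence read after 15 min.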
Apoferritin bind: candidate novel general anesthetic via apoferritin binding. P02791. apoferritin/1-aminoanthracene competitive binding, fluorescence. Potency, µM (doses to about 77.5 µM), for the others: top-dose activity change, negative = displacement, usual class: inhibitors. hit rate 0.074% among 350,000; also: % is scaled to controls: 0 for no effect and ±100 for the full control effect; nearly all actives have a fitted effect of over 20% in size
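Read-out: endpoint 1-AMA fluorescence, excitation 380 nm and emission 535 nm, after compounds sit 10 min at room temperature with 10 uM horse-spleen apoferritin in 50% saturated 1-AMA/PBS. Values come from four-parameter Hill fits.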
RGS12 GoLoco inh: RGS12 GoLoco-Gai1 interaction inhibition | P63096 | Gai1:RGS12 GoLoco peptide FP, rhodamine, 10 min | Potency, µM (titrated, usually from 61.6 µM), for the others: at the highest dose activity, negative = inhibition, usual class: inhibitors | hit rate 0.44% among 230,000 | AID 880; active = well fitted inhibition curve with a large enough effect, not every such curve was filed as active; inactive = no such curve, though single readings can be large or run the other way; also: % is scaled to controls: 0 for no effect and ±100 for the full control effect; nearly all actives have a fitted effect of over 30% in size
Target sequence (P63096 whole entry, looked up): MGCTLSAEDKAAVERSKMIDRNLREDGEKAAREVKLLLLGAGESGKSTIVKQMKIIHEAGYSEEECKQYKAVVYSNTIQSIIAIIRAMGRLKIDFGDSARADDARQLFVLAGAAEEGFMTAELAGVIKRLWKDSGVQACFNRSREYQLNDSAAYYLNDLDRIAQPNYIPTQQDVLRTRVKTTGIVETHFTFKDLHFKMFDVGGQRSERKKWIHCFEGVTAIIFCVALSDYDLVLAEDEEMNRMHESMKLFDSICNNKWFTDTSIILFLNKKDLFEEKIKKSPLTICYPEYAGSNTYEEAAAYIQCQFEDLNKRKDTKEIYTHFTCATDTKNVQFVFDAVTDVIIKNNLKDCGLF
Starred values were filed as active, the others as inactive; ? = inconclusive; / = not tested or not shown; [ ] = remark or other dose. Unless noted, calls follow the shape of the dose curve; as a rule, active = well fitted curve in the direction sought with a large enough effect; inconclusive = small, poorly fitted or top-dose-only effect, or another doubt; inactive = no such curve, though single readings can be large; an effect the other way counts as inactive or inconclusive. Potency is read from the fitted curve at half-maximal effect.

SMILES	ERG-DNA inh	BRCA1 expr act	Apoferritin bind	RGS12 GoLoco inh
Cc1ccccc1OCC(=O)Nc1cc(C)c(O)c(-c2nc3ccccc3o2)c1	/	25%	/	/
O=[N+]([O-])c1ccc(NN=Cc2ccco2)nc1	8%	10µM*	/	/
O=C(Oc1ccc(-c2ccccc2)cc1)N1CCCCC1	-10%	7.1µM*	-22%	0%
CN(C)/C=C/C(=O)c1cnc(-c2ccccc2Cl)s1	-5%	6.3µM*	?	6%
COc1cccc(OC)c1C1=Nn2c(nnc2-c2ccccc2C)SC1	/	/	-8%	/
Cn1c(=O)c2c(ncn2CN2CCN(Cn3cnc4c3c(=O)n(C)c(=O)n4C)CC2)n(C)c1=O	/	/	/	9%[14.2 µM]
COC(=O)[C@H](Cc1ccccc1)NC(=O)O[C@@H]1C(=O)c2ccc(OC)cc2O[C@H]1c1ccc2c(c1)OCO2	/	/	/	-16%
CNc1c(Br)cc(/C=C2\C=C(C(O)c3cc(Br)c(NC)c(Br)c3)c3ccccc32)cc1Br (stereo not given)	/	-16%	/	/
Cc1ccc(NC(=S)N2CCC(c3ccc(C)cc3)C2)cc1 (stereo not given)	-2%	11µM*	-6%	-7%
CC(C)C1CCC(C(=O)NC(Cc2ccccc2)C(=O)O)CC1 (stereo not given)	/	/	3%	20µM*
CC(=O)Nc1ccc2nc3ccccc3nc2c1	11%	5.6µM*	528%	3%
CCc1ccc(NC(=O)Nc2ccon2)cc1	6%	3.2µM*	-10%	/
CCOC(=O)c1csc(NC(=O)c2cccs2)n1	2%	7.9µM*	-8%	/
CCOc1cccc(C2C=C(c3ccc4c(c3)OCO4)NC(c3ccccc3Cl)N2)c1O (stereo not given)	/	4%	/	/
CCCCc1nc2c(c3c1C[C@H](C)OC3)CN(S(=O)(=O)CCCC)CC2	/	/	/	4%[14.2 µM]
CCc1cc2c(=O)c(-c3nc4ccccc4n3C)c(C)oc2c(CN(CC)CC)c1O	6%	-1%	-6%	8%
C(=N\NCc1ccccc1)/c1ccc2ncccc2c1	-1%	33%	-8%	-3%
CCCN(CCC)C(=O)C1CCN(c2cc(C)nc3c(-c4ccc(Cl)cc4)c(C)nn23)CC1	-1%	-6%	-6%	/
C[C@@]12CCC(=O)C=C1CC[C@H]1C2[C@@H](O)C[C@]2(C)[C@@H]1CC[C@@]2(O)C(=O)CO (stereo not given in full)	/	/	/	19%[14.2 µM]
Nn1c(CSc2ccccn2)nc2ccccc2c1=O	4%	10µM*	-22%	5%
CSc1ccccc1C(=O)Nc1nc2ccccc2c(=O)[nH]1	-7%	11µM*	-23%	3%
CC(=O)c1cccc(Nc2ccc(-c3ccccc3F)nn2)c1	12%	11µM*	?	8%
Nc1ccc(C23CC4CC(CC(CO)(C4)C2)C3)cc1	0%	69%	?	-3%
O=C(CN1CCOCC1)Nc1ccc(-c2nc3ccccc3[nH]2)cc1	-9%	11µM*	-10%	7%
COc1nc(-c2ccccc2)ccc1-c1noc(-c2ccco2)n1	13%	?	-4%	3.5µM*
SMILES	ERG-DNA inh	BRCA1 expr act	Apoferritin bind	RGS12 GoLoco inh
Cc1ccc(NC(=O)c2ccn(C)n2)c(Br)c1	1%	?	2%	-26%
N/C(=N\OC(=O)c1ccccc1[N+](=O)[O-])c1ccccn1	17%	5µM*	-6%	-1%
COc1cc2cccc(OC)c(=O)c2c(O)c1OC	1%	10µM*	-2%	10%
CC(=O)Nc1ccc(NC(=O)Nc2ccc3c(c2)N(C)C(=O)CS3)cc1	15%	-3%	-10%	33%
COc1ccc2nccc(/C=C/c3ccc(N(C)C)cc3)c2c1	/	-27%	/	/
CC(=O)c1cccc(NC(=O)c2ccc3c(c2)CCCC3)c1	6%	3.5µM*	-17%	/
Nc1nnc(-c2cc3ccccc3oc2=O)s1	3%	7.9µM*	253%	9%
COc1ccc(/C=C2\CCc3c2nc2ccccc2c3C(=O)O)cc1OC	1%	-18%	224%	0%
CC(=O)c1ccc([N+](C)(C)C)cc1	/	2%	/	/
COc1cc(C)c(NC(C)C(=O)c2c(C)[nH]c3ccccc23)cc1OC (stereo not given)	/	0%	/	/
O=C(COC(=O)Cn1cnc2ccccc21)Nc1ccc2c(c1)C(=O)c1ccccc1C2=O	12%	8.9µM*	-4%	13%
C[C@@]12C[C@H](O)C3[C@H](CCC4=CC(=O)CC[C@]43C)[C@H]1CC[C@@H]2c1csc(-c2ccccc2)n1 (stereo not given in full)	/	/	/	6%[14.2 µM]
